Source: the supplement of paper PMC3334620
The full ranking holds about 33,000 sequences; the median of “E-score (-0.5 to 0.5)” is about -0.0059, and the highest 2% start at about 0.26. For the sample, the highest values were picked, then their nearest neighbours and some sequences at random.

Target: T1, Cin5 (UniProt P40917)
T1 sequence: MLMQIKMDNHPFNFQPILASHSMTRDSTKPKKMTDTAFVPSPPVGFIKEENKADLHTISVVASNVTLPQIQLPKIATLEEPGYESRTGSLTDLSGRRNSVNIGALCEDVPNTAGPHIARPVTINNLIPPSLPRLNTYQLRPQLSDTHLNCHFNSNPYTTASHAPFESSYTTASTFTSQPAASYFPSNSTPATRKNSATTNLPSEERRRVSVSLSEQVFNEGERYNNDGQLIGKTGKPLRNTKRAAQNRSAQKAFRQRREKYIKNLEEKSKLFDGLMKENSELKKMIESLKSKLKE
Experiment: PBM E-score (8-mer binding enrichment) (E-score (-0.5 to 0.5)); higher = stronger / more preferred TF binding
Details: protein concentration: 100 nM; construct: GST-full length
Protocol: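 Universal 'all 10-mer' protein binding microarrays (Agilent AMADID 015681) probed with GST-tagged S. cerevisiae TFs (full-length or DBD) made by in vitro transcription/translation (PURExpress), about 100-200 nM. Bound TF was detected with fluorescent anti-GST. Each ungapped 8-mer (which stands for itself and its reverse complement) is scored by the PBM enrichment score (E-score), a modified Wilcoxon-Mann-Whitney statistic from -0.5 to +0.5, computed with the Universal PBM Analysis Suite. Scale: above 0.35 generally sequence-specific binding.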

| Sequence | PBM E-score |
| --- | --- |
| GCAATACC | 0.0147 |
| CAGCGGAA | 0.0943 |
| GGTGCTTA | 0.0985 |
| AAGCAGAA | 0.261 |
| AAAGCAGA | 0.178 |
| ATGTAATA | 0.361 |
| CTGGGACC | -0.316 |
| GTTACGTA | 0.305 |
| AAGTATAA | 0.216 |
| GTGATAAC | 0.125 |
| CTTATTTC | 0.238 |
| GTGTGATA | 0.2 |
| ACCGCCGC | -0.101 |
| TACGTAAA | 0.302 |
| GATCCCAA | -0.0221 |
| CTTTAGTA | -0.00776 |
| ATATTTTA | 0.201 |
| GGACATCA | 0.0421 |
| GATCTGGA | -0.125 |
| ACCCCGGA | -0.00022 |
| CTCCACAC | -0.0294 |
| ACAATATA | 0.269 |
| TATAATGA | 0.21 |
| GTTATGCA | 0.0592 |
| AAATATTA | 0.315 |
| AATCCCGA | 0.26 |

| Sequence | PBM E-score |
| --- | --- |
| GTAACGTA | 0.129 |
| AGGACCGG | -0.294 |
| ATTCCGAG | 0.182 |
| AACCAAAA | 0.204 |
| AACAAGAT | 0.146 |
| CGTGCCGA | -0.115 |
| AACCCTGC | -0.0766 |
| CACGGAAA | 0.224 |
| CTATATAG | 0.103 |
| CAAGTTAC | 0.104 |
| CCTGGGAG | -0.176 |
| CGTATGAA | 0.188 |
| ATTATGTA | 0.42 |
| CGAATGAC | 0.275 |
| CAGCATGC | -0.0241 |
| TGACGTCA | 0.425 |
| GTTATGAA | 0.159 |
| CCTAATCC | 0.029 |
| AATTACGT | 0.278 |
| CTGGACCA | -0.148 |
| GGAATTGA | 0.199 |
| AAGAAGAA | 0.0684 |
| AGATGATC | 0.119 |
| AGGCTTAT | 0.152 |
| CTGTCATA | 0.0932 |
| AGCATCTA | 0.00891 |

| Sequence | PBM E-score |
| --- | --- |
| AAATATAA | 0.203 |
| AATTATCC | 0.133 |
| ATAGTTGA | 0.121 |
| TAATGACA | 0.237 |
| CTAACCAA | 0.0775 |
| CTGACGTC | 0.035 |
| CAATAATG | 0.0624 |
| CAACATAG | 0.0889 |
| CCATATGA | -0.0136 |
| ATGCTTCA | 0.0559 |
| GACCACTA | 0.171 |
| GCTTACAC | 0.391 |
| CATTCTGG | 0.0333 |
| CCTAATTA | 0.0517 |
| TAGTAATA | 0.27 |
| AATCAACA | 0.348 |
| GCATATTA | 0.246 |
| GAGCTCCA | -0.092 |
| GTGATGTA | 0.172 |
| ATTATGAA | 0.258 |
| ACTAAACC | -0.0367 |
| TATAGCAA | 0.134 |
| TCCACTAA | 0.0246 |
| GATAGATA | 0.0426 |
| GATTGGAA | -0.0265 |
| ATACATAA | 0.286 |

| Sequence | PBM E-score |
| --- | --- |
| CAATCATA | 0.201 |
| ATCCGACG | 0.0285 |
| ACTAATTA | 0.228 |
| AAAGAGCG | 0.0467 |
| GTTATGTA | 0.276 |
| ATTGTTTC | 0.275 |
| ATTATATC | 0.197 |
| CGTGGAAG | 0.129 |
| CTTAGATC | -0.0574 |
| TAATAATA | 0.274 |
| CCTTTAAG | -0.107 |
| GCGCATAA | 0.187 |
| ATCGTAAT | 0.385 |
| ATATGAAA | 0.259 |
| CCCTGGTA | -0.196 |
| GTTTATTA | 0.215 |
| GATATCCA | 0.183 |
| AGTAATCG | 0.262 |
| GCGCGAGC | -0.0452 |
| CTTAGGTC | -0.0156 |
| ATATTATC | 0.233 |
| CGGTTCTC | -0.217 |
| AACTCGAT | 0.15 |
| CTAATCAG | 0.14 |
| CCGCGGGC | 0.0691 |
| AATCTCCG | 0.0667 |

| Sequence | PBM E-score |
| --- | --- |
| TGCTGCCA | -0.0641 |
| ATTAGTTA | 0.315 |
| GGATATTA | 0.143 |
| ATCAGTTG | 0.209 |
| GTTGCTGA | 0.12 |
| TCCGCTAA | -0.0291 |
| GGACCAAC | -0.134 |
| CATCTCAA | 0.0545 |
| GATTACGA | 0.434 |
| ATGATTAC | 0.362 |
| CACGTAAG | 0.288 |
| AAATGATT | 0.294 |
| AAACATAT | 0.269 |
| GGTATGAA | 0.126 |
| AGACCTTC | -0.134 |
| AAAGTGAT | -0.00439 |
| GTACTTCA | 0.279 |
| AGGGCCAA | -0.313 |
| ATTTCCCA | 0.165 |
| GACTGAAA | -0.0204 |
| ATTGAGTC | 0.103 |
| CTGACTAA | 0.36 |
| CACTGCCA | -0.0785 |
| ATGATAGC | 0.269 |
| TCACATAA | 0.31 |
| ATGTATTC | 0.104 |

| Sequence | PBM E-score |
| --- | --- |
| GCATATGA | 0.197 |
| ACATAAGT | 0.195 |
| GTGGGGTA | 0.181 |
| ATAACATA | 0.26 |
| CCGCATGA | -0.136 |
| ATCAATAG | 0.0422 |
| TAATGAAA | 0.203 |
| GGTTACGA | 0.0792 |
| AGGAATCA | 0.172 |
| AACGCGAT | 0.0765 |
| AATTTCCG | 0.18 |
| CGCCAAGC | -0.235 |
| TATCTCCA | 0.112 |
| CTGGAGAA | -0.202 |
| GGTATACC | -0.0512 |
| TATATACA | 0.187 |
| ATTACTTA | 0.411 |
| CTGCTGTC | -0.0623 |
| CCCTCGGC | -0.217 |
| GTACGCAA | -0.0571 |
| ACGCTAAC | 0.0232 |
| AGCCGACG | -0.0574 |
| ATGACTAA | 0.235 |
| AGCGGCTG | -0.125 |
| CATAATAA | 0.0985 |
| AGAACCTG | -0.127 |

| Sequence | PBM E-score |
| --- | --- |
| ATTTTCCC | 0.0377 |
| GACTTGAC | -0.208 |
| CCAGCGCA | -0.132 |
| AGCTTATA | 0.191 |
| AATTACCA | 0.187 |
| CGGAATGA | 0.146 |
| ACAGACAG | 0.195 |
| ATTAACTG | 0.237 |
| TACATTAA | 0.262 |
| ATAGTAAC | 0.182 |
| ACATGGCT | -0.0786 |
| GGCTTTTA | -0.223 |
| CGGGCCTC | 0.0182 |
| GTATTATA | 0.267 |
| ATGAATGA | 0.143 |
| TACTATAA | 0.333 |
| AGCTTCAG | -0.115 |
| CTTGAGCC | -0.241 |
| ATAAGCAG | 0.33 |
| CCGCGCGG | 0.307 |
| GCCTAAGC | -0.181 |
| CGAAAGAC | 1e-05 |
| GTATTGTA | 0.274 |
| GGCCCAAC | -0.0745 |
| AGAGCTTG | -0.0623 |
| ATTGAGTA | 0.262 |

| Sequence | PBM E-score |
| --- | --- |
| GTATTACA | 0.34 |
| ACGAATTA | 0.0396 |
| CCAATAGA | -0.01 |
| ATTCTTGG | 0.153 |
| GAATAAAA | 0.0288 |
| GTAACGGA | 0.252 |
| CGAATGAA | 0.0154 |
| CAAATTAA | 0.191 |
| GTTATACA | 0.181 |
| GATCGTAA | 0.116 |
| ACTAAAGA | -0.0785 |
| GGCTGTCA | -0.21 |
| AATTAATT | 0.0929 |
| CACGTGGG | -0.172 |
| ATATATAT | 0.146 |
| AAATGTAC | 0.19 |
| CCCCTCTC | -0.318 |
| AAAATATC | 0.189 |
| CACGAGAC | -0.11 |
| CAATAATA | 0.276 |
| ACATAAGG | 0.194 |
| CTAAACTC | -0.0293 |
| CAATCCCA | -0.0745 |
| CTATAGTC | -0.063 |
| CTTGATTA | 0.222 |
| AAGCCGCG | -0.0409 |

| Sequence | PBM E-score |
| --- | --- |
| AACCCATT | 0.114 |
| GTTATCAA | 0.0472 |
| AGTATTAA | 0.242 |
| TTACTAAA | 0.266 |
| TCCTCGAA | 0.043 |
| AGGGTGTC | -0.136 |
| TACTCCTA | 0.066 |
| CGGTAATA | 0.181 |
| AAATATTG | 0.222 |
| ACTGGAGC | -0.253 |
| GGTATCAC | 0.0115 |
| AGTCTCAG | -0.123 |
| ATGCTACA | -0.0162 |
| ACGCTCAC | 0.0871 |
| AAACGCTG | -0.139 |
| ACTAATCG | 0.355 |
| CGGAACAA | 0.302 |
| AGATTACC | 0.14 |
| GTACGTAA | 0.397 |
| ATAAAAAT | 0.0935 |
| ATGATAAA | 0.188 |
| AGAAGGTG | 0.0112 |
